This excerpt belongs to a sample that is enriched for hits.
CD40 NFkB inh: CD40 pathway inhibition in BL2 cells | BL2 NF-kB luciferase reporter, CD40L-induced, 4 h | inhibition, % at 10 µM | 0.94% of 83,000 active | AID 1053188;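 active = mean inhibition of at least 50% with a set share of replicates also reaching that level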;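 note: 0% = neutral control wells and 100% = IKK inhibitor VII at 50 µM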
Active calls of the source: *; [ ] = dose if it differs, or a comment.

For C[C@H](CO)N1C[C@H](C)[C@H](CN(C)C(=O)Oc2ccccc2)OCc2ccccc2-c2c(n(C)c3ccccc23)C1=O the results were CD40 NFkB inh 12.6.
`CC(C)C1(NC(=O)C2CC3c4cccc5[nH]cc(c45)CC3N(C)C2)OC2(O)C3CCCN3C(=O)C(Cc3ccccc3)N2C1=O` (stereo not drawn) gave CD40 NFkB inh 1.0[25 µM].
`Clc1ccc(CSC(Cn2ccnc2)c2ccc(Cl)cc2Cl)cc1` (stereo not drawn) gave CD40 NFkB inh 48.8*.
c1ccc(Cn2ccnc2)cc1 was read as CD40 NFkB inh 1.0.
`COc1cccc(-c2ccc([C@H]3[C@H](CO)N4CCCCN(C(=O)Cc5ccncc5)C[C@@H]34)cc2)c1` gave CD40 NFkB inh -9.7[25 µM].

Source: PubChem BioAssay (Broad Institute)
